Several values for one entry are separate records, joined by “and”; a condition that tells them apart may be missing. Equal entries are not always repeated. About 1,500 (0.58%) of roughly 260,000 compounds were called active. Inconclusive results (about 5%) are left out. A selection follows. Results with a measured potency or affinity are listed apart. Values without a mark were called inactive.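 Rule for the calls: active = inhibition above a set limit at one or more doses, reproduced on every date tested; inconclusive = results disagree between test dates, or hit never tested in dose response; inactive = the rest.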
Target: Virion infectivity factor (Human immunodeficiency virus type 1 group M subtype B (isolate BH10)) + Virion infectivity factor (Human immunodeficiency virus type 1 group M subtype B (isolate BRU/LAI)) + Virion infectivity factor (Human immunodeficiency virus type 1 group M subtype B (isolate PCV12)) + Virion infectivity factor (Human immunodeficiency virus type 1 group M subtype B (isolate HXB2)) + DNA dC->dU-editing enzyme APOBEC-3G (Homo sapiens) (UniProt P69720+P69721+P69722+P69723+Q9HC16)
Experiment: inhibitors of Vif binding to APOBEC3G peptide, primary screen, biochemical, TR-FRET, GST-Vif 1-94, biotin-A3G peptide, dose response retest (AID 1117319);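 note: Vif residues 1-94 fused to GST binding biotinylated APOBEC3G peptide 110-148; 0% = full assay without inhibitor and 100% = GST in place of GST-Vif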
Conditions: hits give high values

**Q.** `CCc1c(C#N)c(SCCC(=O)Nc2cccc(OC)c2)nc2c1C(=O)CC(C)(C)C2` was tested. Which inhibition did it give?
**A.** -3.29%

**Q.** With `CC(C)(Cc1ccccc1)NC(=O)C(=O)c1cn(CC(=O)N2CCOCC2)c2ccccc12` as the molecule, how does the inhibition read?
**A.** 6.86%

**Q.** For `O=C(/C=C/c1ccccc1F)c1cccc([N+](=O)[O-])c1`, which inhibition is on record?
**A.** -5.2%

**Q.** How did the inhibition turn out when `O=C(CN(C(=O)CNS(=O)(=O)c1ccc(F)cc1)c1ccc(F)cc1)NCc1ccco1` was run?
**A.** -4.81%

**Q.** `Cc1ccc(/C=N/N2CCN(Cc3ccccc3)CC2)cc1` was tested. Which inhibition did it give?
**A.** -2.27%

**Q.** How did the inhibition turn out when `Cc1ccc(NCc2nnc(SCC(=O)Nc3ncc(C)s3)n2CC2CCCO2)c(C)c1` (centres undefined) was run?
**A.** -1.98%

**Q.** With `CC(=O)Nc1ccc(NC(=O)CSc2nnc(CNc3ccc(F)cc3)n2CC2CCCO2)cc1` (centres undefined) as the molecule, how does the inhibition read?
**A.** -7.5%

**Q.** How did the inhibition turn out when `COC(=O)Cn1ncc2c3ccccc3n(C)c2c1=O` was run?
**A.** 4.81%

**Q.** Which inhibition does the source give for `CC(=O)N(c1ccc2oc(=O)sc2c1)S(=O)(=O)c1ccccc1` here?
**A.** 7.75% and 2.73%

**Q.** How did the inhibition turn out when `COc1ccc(OC)c(S(=O)(=O)N(C(C)=O)c2ccc3oc(=O)sc3c2)c1` was run?
**A.** 13.9%

**Q.** `CCC(C)NC(=O)C1CCC(CNS(=O)(=O)c2ccc3c(c2)CC(C)N3C(C)=O)CC1` (centres undefined) was tested. Which inhibition did it give?
**A.** 4.98%

**Q.** Which inhibition does the source give for `CCCOC(=O)c1c(NC(=O)CCC(=O)O)sc2c1CCCCC2` here?
**A.** 8.05%

**Q.** For `Cc1ccc(OCCNC(=O)c2ccccc2N)cc1`, which inhibition is on record?
**A.** 8.93%

**Q.** With `CC(=O)C1=C(c2ccccc2)NC(=O)NC1c1ccccc1OCC(=O)Nc1ccccc1` (centres undefined) as the molecule, how does the inhibition read?
**A.** -2.45%

**Q.** `S=C(NCCc1ccccc1)Nc1ncccn1` was tested. Which inhibition did it give?
**A.** 4.03%

**Q.** `O=C(N/N=C/c1ccc[nH]1)c1ccc(COc2cccc3cccnc23)cc1` was tested. Which inhibition did it give?
**A.** 9.25%

**Q.** How did the inhibition turn out when `O=C1CCC/C(=N\NC(=O)c2ccc(CSc3cccc4cccnc34)cc2)C1` was run?
**A.** 5.86%

**Q.** For `CC(Nc1nc(-c2ccccc2O)nc2ccccc12)c1ccccc1` (centres undefined), which inhibition is on record?
**A.** 4.08%

**Q.** With `CCOc1ccc(-c2cc(N3C(=O)Nc4ccccc4N3O)on2)cc1` as the molecule, how does the inhibition read?
**A.** 19.2%

**Q.** `COc1c(O)c(O)c2oc(-c3ccccc3)cc(=O)c2c1OC` was tested. Which inhibition did it give?
**A.** -3.24%

**Q.** How did the inhibition turn out when `O=c1cc(-c2ccc(O)cc2)oc2ccc(O)cc12` was run?
**A.** 28.2%

**Q.** With `O=C(O)c1ccccc1C(=O)NC1CCCc2ccccc21` (centres undefined) as the molecule, how does the inhibition read?
**A.** -5.37%

**Q.** With `Cc1cc(C)c(NC(=O)CN(C)CC(=O)N(C)CC(=O)Nc2c(Cl)cccc2Cl)c(C)c1` as the molecule, how does the inhibition read?
**A.** -11.3%

**Q.** How did the inhibition turn out when `COc1ccc(CCNC(=O)COC(=O)/C=C/c2cccs2)cc1` was run?
**A.** 8.83%

**Q.** Which inhibition does the source give for `C=C(C)C1Cc2c(C)nn(-c3ccccn3)c2C1` (centres undefined) here?
**A.** -1.81%

**Q.** With `Cc1nn(-c2ccccn2)c2c1-c1nc(N)ncc1CC2` as the molecule, how does the inhibition read?
**A.** 5.31%

**Q.** For `Nc1nc(SCC(=O)c2c(N)n(Cc3ccccc3)c(=O)[nH]c2=O)n[nH]1`, which inhibition is on record?
**A.** -2.67%

**Q.** Which inhibition does the source give for `CCCC(=O)NC(Nc1c(C)n(C)n(-c2ccccc2)c1=O)C(Cl)(Cl)Cl` (centres undefined) here?
**A.** -6.76%

**Q.** Which inhibition does the source give for `COc1ccc(CNS(=O)(=O)c2c(C)[nH]c(C)c2C(=O)N2CCCCC2)cc1` here?
**A.** -4.48%

**Q.** How did the inhibition turn out when `CCOC(=O)Cc1cc(=O)n2[nH]c(-c3ccccc3)cc2n1` was run?
**A.** 3.98%

**Q.** Which inhibition does the source give for `CCOC(=O)Cc1cc(=O)n2[nH]c(C(C)(C)C)cc2n1` here?
**A.** 2.01%

**Q.** Which inhibition does the source give for `O=C1CCCC(O)=C1N=Nc1ccc(Cl)c(Cl)c1` here?
**A.** -7.94%

**Q.** How did the inhibition turn out when `O=Cc1cc(N=Nc2cccc(C(=O)O)c2)ccc1O` was run?
**A.** 8.26%

**Q.** With `O=C1CCCC(O)=C1N=Nc1ccc2ncsc2c1` as the molecule, how does the inhibition read?
**A.** 1.8%

**Q.** For `O=C1CCCC(O)=C1N=Nc1cccc(S(=O)(=O)N2CCOCC2)c1`, which inhibition is on record?
**A.** -9.52%

**Q.** How did the inhibition turn out when `CC1(C)CC(=O)C(N=Nc2ccc(S(=O)(=O)N3CCOCC3)cc2)=C(O)C1` was run?
**A.** 4.95%

**Q.** How did the inhibition turn out when `Cc1nc2ccc(N=NC3=C(O)CCCC3=O)cc2s1` was run?
**A.** 19.7%

**Q.** With `CC(=O)N1CCc2cc(N=NC3=C(O)CCCC3=O)ccc21` as the molecule, how does the inhibition read?
**A.** 11.2%

**Q.** How did the inhibition turn out when `O=C(O)c1cccc(N=NN2CCOCC2)c1` was run?
**A.** 0.39%

**Q.** With `Cc1cc(C)c2c(N)c(C(=O)N3CCc4ccccc4C3)sc2n1` as the molecule, how does the inhibition read?
**A.** 2.97%

**Q.** For `O=C(CSc1ccccc1C(=O)O)NC12CC3CC(CC(C3)C1)C2`, which inhibition is on record?
**A.** -8.39%

**Q.** For `COC(=O)C1=C(C)OC(N)=C(C#N)C1c1ccsc1` (centres undefined), which inhibition is on record?
**A.** -0.64%

**Q.** Which inhibition does the source give for `Cc1ccc(/C=C/C(=O)Nc2ccc(S(N)(=O)=O)cc2)o1` here?
**A.** 5.06%

**Q.** With `O=C(/C=C/c1ccc(F)cc1)Nc1cccc(S(=O)(=O)N2CCOCC2)c1` as the molecule, how does the inhibition read?
**A.** -3.16%

**Q.** How did the inhibition turn out when `COc1ccc(NC(=O)/C=C/c2ccc(C)o2)cc1S(=O)(=O)N1CCOCC1` was run?
**A.** 22.6%

**Q.** For `Cc1cnc(NC(=O)/C=C/c2ccc(Br)o2)s1`, which inhibition is on record?
**A.** 20.7%

**Q.** For `Cc1ccc(/C=C/C(=O)Nc2ccncc2)o1`, which inhibition is on record?
**A.** 26.1%

**Q.** Which inhibition does the source give for `Cc1ccc(/C=C/C(=O)Nc2nnc(C)s2)o1` here?
**A.** 30.1%

**Q.** Which inhibition does the source give for `Cc1cc(-c2nnc(CCC(=O)N3CCN(Cc4cccc(F)c4)CC3)o2)c(C)o1` here?
**A.** -7.15%

**Q.** With `COc1ccc(OC)c(CN2CCN(C(=O)c3cccs3)CC2)c1` as the molecule, how does the inhibition read?
**A.** 1.09%

**Q.** For `COc1ccc(Oc2nc(-c3cccnc3)nc3ccccc23)cc1`, which inhibition is on record?
**A.** -18.5%

**Q.** How did the inhibition turn out when `CCC(OC(=O)c1nsc(Cl)c1Cl)C(=O)NC(C)(C)CC` (centres undefined) was run?
**A.** -6.48%

**Q.** Which inhibition does the source give for `CC(NC(=O)c1cccc(S(=O)(=O)N2CCN(Cc3ccccc3)CC2)c1)c1ccc(Cl)cc1` (centres undefined) here?
**A.** 3.65%

**Q.** For `CCOC(=O)c1cn2nc(Oc3ccc(NC(C)=O)cc3)ccc2n1`, which inhibition is on record?
**A.** -0.1%

**Q.** With `CC(NC(=O)c1ccc2nc(Cc3cccc(Cl)c3)oc2c1)c1ccncn1` (centres undefined) as the molecule, how does the inhibition read?
**A.** 0.5%

**Q.** `CN(C)C(=O)CCc1ccc2c3c([nH]c2c1)[C@]1(CCC2CCCC2)[C@@H](C(=O)N2CCOCC2)C[C@H](CC(=O)NCCC2=CCCCC2)C(=O)N1CC3` was tested. Which inhibition did it give?
**A.** 4.07%

**Q.** Which inhibition does the source give for `CCOc1ncccc1C(=O)OCC(=O)NC1CCCCCC1` here?
**A.** -6.35%

**Q.** For `Cc1cc(S(=O)(=O)Nc2ncnc3sccc23)ccc1F`, which inhibition is on record?
**A.** 1.05%

**Q.** How did the inhibition turn out when `CCOC(=O)C(C)/C(C)=N/NC(=O)CCC(=O)Nc1cc(C)ccc1C` (centres undefined) was run?
**A.** 3.1%

Reference: PubChem BioAssay AID1117319 (Southern Research Institute, 2015)
